nsP2pro primary: inhibitors of chikungunya virus nsP2 protease. 31,000 compounds, 1.1% hits. FRET peptide cleavage, nsP2pro, fluorescence 1 h. Q8JUX6. AID 1964107. Potency, µM (doses to about 24.9 µM), for inactives: at the highest dose activity change, negative = inhibition, actives largely listed as inhibitors; note: nearly all actives have a fitted effect of over 60% in size
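FRET cleavage of 2.5 uM peptide 2 by 150 nM CHIKV protease domain at pH 8.0 (Tris, Tween 20). Compounds at 7 concentrations (up to 25 uM) preincubated 15 min. Fluorescence read after 1 h at room temperature.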
nsP2 cell sec: secondary cell-based test for CHIKV nsP2 protease inhibitors. Potency, µM (titrated, usually from 51.1 µM), for the others: at the top dose activity change, negative = inhibition, most hits filed as inhibitors. cell-based CHIKV nsP2 protease reporter assay. AID 1964100. 450 compounds, 10% hits. shares compounds with nsP2pro primary; note: nearly all actives have a fitted effect of over 70% in size
Target sequence (Q8JUX6 220-798 limits assumed): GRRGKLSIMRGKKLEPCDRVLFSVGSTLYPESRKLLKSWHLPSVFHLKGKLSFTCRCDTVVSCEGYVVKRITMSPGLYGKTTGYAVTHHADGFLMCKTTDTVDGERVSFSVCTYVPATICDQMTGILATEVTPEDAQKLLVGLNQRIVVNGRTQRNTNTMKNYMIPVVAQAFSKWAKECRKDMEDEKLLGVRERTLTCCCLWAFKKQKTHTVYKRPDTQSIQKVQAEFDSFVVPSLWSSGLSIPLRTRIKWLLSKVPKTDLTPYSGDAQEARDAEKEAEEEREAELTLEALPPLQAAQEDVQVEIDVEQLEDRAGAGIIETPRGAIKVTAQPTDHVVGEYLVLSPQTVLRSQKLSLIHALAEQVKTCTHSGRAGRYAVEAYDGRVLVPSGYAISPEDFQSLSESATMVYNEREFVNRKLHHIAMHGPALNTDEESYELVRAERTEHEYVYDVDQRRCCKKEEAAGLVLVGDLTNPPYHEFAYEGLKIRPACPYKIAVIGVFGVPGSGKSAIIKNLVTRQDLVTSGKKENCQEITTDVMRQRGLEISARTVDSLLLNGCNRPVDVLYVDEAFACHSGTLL
CHIKV NSP2 FL: full-length CHIKV NSP2 protease inhibition, selectivity; shares compounds with nsP2pro primary; Full-length CHIKV NSP2 protease enzymatic counterscreen; Potency, µM (doses to about 50.7 µM), for inactives: at the highest dose activity change, negative = inhibition, actives largely listed as inhibitors; 410 compounds, 39% hits; AID 1964101; note: nearly all actives have a fitted effect of over 65% in size
Furin counterscr: inhibits human furin in a CHIKV nsP2 protease selectivity counterscreen; shares compounds with nsP2pro primary; Recombinant human furin enzymatic counterscreen, fluorogenic substrate; Potency, µM (top dose mostly 50.6 µM), for inactives: at the highest dose activity change, negative = inhibition, most hits filed as inhibitors; 410 compounds, 6% hits
nsP2 NS23 pep: nsP2pro inhibition on native NS2/3 peptide substrate. Potency, µM (top dose mostly 51 µM), for the others: at the highest dose activity change, negative = inhibition, usual class: inhibitors. 410 compounds, 34% hits. shares compounds with nsP2pro primary. AID 1964103. Purified CHIKV nsP2 protease, endogenous NS2/3 peptide cleavage; note: nearly all actives have a fitted effect of over 55% in size
Papain counter: inhibits papain in a CHIKV nsP2 protease selectivity counterscreen. shares compounds with nsP2pro primary. purified papain protease activity, enzymatic inhibition. Potency, µM (top dose mostly 51 µM), for the others: at the top dose activity change, negative = inhibition, hits mostly inhibitors. 410 compounds, 5% hits
nsP2pro confirm: CHIKV nsP2 protease inhibition, confirmatory qHTS; shares compounds with nsP2pro primary; CHIKV nsP2 protease enzymatic activity, qHTS; Potency, µM (series often up to 25.5 µM), without a hit: at the top dose activity change, negative = inhibition, hits mostly inhibitors; 410 compounds, 43% hits; AID 1964105; note: nearly all actives have a fitted effect of over 75% in size
HCV NS3 4A cs: HCV NS3/4A protease inhibition, counterscreen. shares compounds with nsP2pro primary. HCV NS3/4A protease biochemical counterscreen. Potency, µM (doses to about 50.9 µM), actives largely listed as inhibitors. 410 compounds, 20% hits. AID 1964106; note: nearly all actives have a fitted effect of over 55% in size
* hit, by the source's call; i = inactive; ? = inconclusive; · = not tested or not shown; [ ] = dose if it differs, or a comment. The entries come from a sample that favours hits as a whole. Calls come from the whole dose curve. % is set by controls: 0 for no effect and ±100 for the full control effect; potency is the fitted concentration of half-maximal effect.

SMILES | nsP2pro primary | nsP2 cell sec | CHIKV NSP2 FL | Furin counterscr | nsP2 NS23 pep | Papain counter | nsP2pro confirm | HCV NS3 4A cs
Cc1[nH]c2ccccc2c1CC(=O)NCc1ccccc1-n1cncn1 | -25% | · | · | · | · | · | · | ·
O=C(Nc1ccc(S(=O)(=O)Nc2nccs2)cc1)c1ccnc(-c2ccccc2)c1 | i | · | · | · | · | · | · | ·
COc1ccc(COC(=O)C2=C(C)NC(=O)CC2c2cccc(Cl)c2Cl)cc1 (stereo unspecified) | -11% | · | · | · | · | · | · | ·
CCCS(=O)(=O)Nc1ccc(=O)n2c1[C@@H]1C[C@@H](CN(C(=O)Nc3ccc(OC)cc3)C1)C2 | ? | 3% | ? | -9% | ? | -2% | ? | ?
COC(=O)c1cc(OC)c(O[C@@H]2O[C@@H](C)[C@H](O)[C@@H](O)[C@H]2O)c(OC)c1 | -4% | · | · | · | · | · | · | ·
COc1ccc(CN2COc3ccc4c(oc(=O)c5ccccc54)c3C2)cc1OC | -28% | · | · | · | · | · | · | ·
COc1ccccc1C(=O)Nc1ccc(NC(=O)c2cccs2)cc1 | -8% | · | · | · | · | · | · | ·
Cc1c(Cc2ccc3ccccc3n2)c2cc(F)ccc2n1CC(=O)O | ? | -3% | 45% | -8% | i | -18% | ? | i
O=C1Nc2ccccc2/C1=C\c1ccc([N+](=O)[O-])cc1 | -9% | · | · | · | · | · | · | ·
COc1cccc2c1C(=O)c1c(O)c3c(c(O)c1C2=O)C[C@@](O)(C(=O)CO)CC3OC1CC(N2CCOC(OC)C2)C(O)C(C)O1 (stereo partly specified) | 210% | · | · | · | · | · | · | ·
O=S(=O)(Nc1cccc2ccccc12)c1ccc(NCc2cccc(Cl)c2O)cc1 | -26% | · | · | · | · | · | · | ·
Cc1cc(C)cc(N2CCN(C(=S)Nc3cc(C)cc(C)n3)CC2)c1 | -2% | · | · | · | · | · | · | ·
CCN1C[C@]2(COC)[C@H](O)C[C@H](OC)[C@]34[C@@H]5C[C@]6(O)[C@H](OC(=O)c7ccccc7)[C@@H]5[C@@](O)([C@H]([C@H](OC)[C@H]23)[C@@H]14)[C@@H](O)[C@@H]6OC | 5% | · | · | · | · | · | · | ·
COC(=O)C1(O)C(OC(C)=O)CCC2C3(CC(c4ccoc4)OC3=O)C(C)=CCC21C(=O)OC (stereo unspecified) | 1.9µM* | -7%[17.6 µM] | -15%[17.3 µM] | -3%[17.3 µM] | i | -7%[17.2 µM] | 36%[8.62 µM] | i
COc1ccc(N2C[C@]34C=C[C@H](O3)C(C(=O)O)C4C2=O)cc1 (stereo partly specified) | 0% | · | · | · | · | · | · | ·
